Assay outcomes deposited in PubChem BioAssay by several laboratories.
The list is not random: actives were taken first. Their share in the collection is about 27%.
CYP2C9 activ – increases human cytochrome P450 2C9 activity; P11712; recombinant CYP2C9, luciferin-H conversion, luminescence; hits give high values; factor 1 = untreated enzyme, 0 = blocked; activation factor at 5 µM; 96,000 tested, 1.4% active; AID 1024;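 active = activation factor of 2 or more for CYP2C9 at a 5 µM dose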;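 note: 0 = sulfaphenazole-blocked wells and 1 = vehicle-only wells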
Cav32 inh – inhibitors of human Cav3.2 T-type calcium channel; Cav3.2-expressing cells, Fluo-4 calcium fluorescence FDSS; hits give low values; B-score at 10 µM; 100,000 tested, 4% active;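 active = single-dose well whose peak fluorescence ratio is a statistical outlier from its plate by either plate-standardised score or position-corrected B-score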
CYP2C19 inhib – human CYP2C19 inhibition; P33261; CYP2C19 Supersomes, luciferin-H EGE luminescence, 30 min; inhibition, % at 5 µM; 96,000 tested, 21% active; AID 778;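 active = CYP2C19 inhibition above a set limit at 5 µM in the primary screen, cut at about 50% in these data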;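 note: plate controls were negative control wells for no effect and 2.5 mM tranylcypromine positive control for full effect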
CYP2C19 act – cytochrome P450 2C19 (human) activation; P33261; recombinant CYP2C19, luciferin-H EGE luminescence; hits give high values; 0 = fully inhibited enzyme, 1 = untreated enzyme; activation factor at 5 µM; 96,000 tested, under 10 active; AID 1025;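 active = activation factor of at least 2 at 5 µM in the primary screen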;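 note: 0 = wells with 2.5 mM tranylcypromine and 1 = vehicle-only wells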
CYP2C9 inhib – blocks human cytochrome P450 2C9. AID 777. P11712. inhibition, % at 5 µM. CYP2C9 Supersomes, luciferin-H conversion, luminescence. 96,000 tested, 20% active;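 active = blocking of liver enzyme CYP2C9 beyond about 50% at 5 µM, limit read from the data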
Starred values were filed as active, the others as inactive; . = no result shown.

SMILES	CYP2C9 activ	Cav32 inh	CYP2C19 inhib	CYP2C19 act	CYP2C9 inhib
CC(CCc1ccccc1)NC(=O)c1ccccc1 (configuration not stated)	0.1	0.65	66*	0.3	91*
CCOc1cc(C)c(S(=O)(=O)N2CCCC2)cc1C	.	-1.9	.	.	.
Cn1c(CSc2nc3ccc(Br)cc3[nH]2)nc2ccccc21	0.8	-0.035	82*	0.2	23
O=C(CSc1nc(O)c(Cc2ccccc2)c(=O)n1-c1ccccc1)N1CCOCC1	1.2	0.68	-10	1.1	-23
CCOC(=O)C[C@H]1c2cc(F)ccc2S(=O)(=O)N1c1cccc(OC)c1	.	0.12	.	.	.
CCOC(=O)CCn1c(=O)c2c(nc(Br)n2Cc2ccccc2)n(C)c1=O	0.6	-2.1	60*	0.4	41
CC1CN(C2CCN(S(=O)(=O)Cc3ccccc3)CC2)CC(C)O1 (configuration not stated)	1	1.1	-9	1.1	2
COc1ccc(-n2c(Cc3cccn3C)nnc2SCC(=O)Nc2ccccc2)cc1	0.2	-13*	25	0.8	80*
COc1ccc(OC)c(S(=O)(=O)N(C)CC(=O)N2CCN(c3ccccc3F)CC2)c1	0.3	0.49	76*	0.2	68*
N#Cc1c(-c2ccccc2)cc(C2CC2)nc1SCC(=O)c1cccs1	0.6	.	14	0.9	43
COc1ccccc1-n1c(SCC(=O)Nc2cccc(C)c2)nc2c(c1=O)SCC2	0.3	-1.2	83*	0.2	74*
Nc1nc2c(s1)CCc1c-2cnn1-c1ccccc1	0.7	-1.9	53*	0.5	29
O=C(Cc1cccs1)NCc1ccccc1F	0.9	0.47	71*	0.3	10
c1ccc(-n2c(-c3ccncc3)nnc2-c2ccco2)cc1	0.5	0.78	80*	0.2	50
COc1cc(Cc2nc3ccc(S(=O)(=O)N4CCOCC4)cc3[nH]2)cc(OC)c1OC	0.9	-0.69	5	0.9	7
Cc1c(C(=O)COC(C)(C)C)[nH]c2ccccc12	1.1	.	55*	0.5	-8
CC(=O)NCCn1c(SCc2cc(=O)n3cc(Cl)ccc3n2)nc2ccccc2c1=O	0.6	1.4	1	1	44
Cc1ccc(Oc2ccc(NC(=O)CCC(=O)OCC(=O)c3cccs3)cc2)cc1C	1	0.062	7	0.9	-1
COc1ccc(-n2nc(C(=O)N3CCN(c4ccc(F)cc4)CC3)c3ccccc3c2=O)c(OC)c1	0.4	.	45	0.6	56*
COc1ccc(S(=O)(=O)N(Cc2cccs2)C2CCCC2)cc1	1	.	6	0.9	-4
O=C(c1ccc2c(c1)OCO2)N1CCC2(CC1)Oc1ccc(F)cc1C(=O)C21CC(c2ccccc2)=NO1 (configuration not stated)	.	-1.2	.	.	.
O=C1/C(=C/c2cccnc2)Oc2cc(OS(=O)(=O)c3ccc(Cl)cc3)ccc21	0.5	0.85	26	0.7	50*
Cc1ccccc1OCCCCn1cnc2ccccc21	0.7	-2.5	61*	0.4	35
CN=c1scc(C)n1/N=C/c1ccc(O)c(O)c1O	1	0.37	14	0.9	2
CC(C)n1c(SCc2ccccc2F)nc2c1c(=O)n(C)c(=O)n2C	0.3	-2.2	60*	0.4	74*
SMILES	CYP2C9 activ	Cav32 inh	CYP2C19 inhib	CYP2C19 act	CYP2C9 inhib
CN=c1scc(C)n1/N=C/c1ccc(O)cc1	1.3	1.1	-10	1.1	-34
Cc1occc1C(=O)Nc1cccc(C(F)(F)F)c1	.	-1.5	.	.	.
N#Cc1nc(-c2ccccc2Cl)oc1N1CCOCC1	1.4	-0.55	15	0.9	-39
Cc1cccc(OCC(=O)Nc2cccc(O)c2)c1	0.8	0.79	79*	0.2	22
Cc1ccc(-n2c(C)nc3c(cnn3-c3ccccc3Cl)c2=O)cc1C	0.9	-0.053	59*	0.4	15
Cc1noc(C)c1S(=O)(=O)N1CCCC(C(=O)N2CCc3ccccc3C2)C1 (configuration not stated)	0.5	2.7	74*	0.3	47
Cc1ccc(CCNc2ccccc2C)cn1	.	0.34	.	.	.
COc1ccc(Cc2c(O)nc(SCC(=O)N3CCCCCC3)[nH]c2=O)cc1	.	1.1	.	.	.
CC(C)(C)C(=O)CC1(O)C(=O)N(Cc2ccc(Cl)cc2)c2ccccc21 (configuration not stated)	0.6	-0.71	46	0.5	42
Cc1n[nH]c(C)c1S(=O)(=O)N1CCOCC1	1.2	0.2	-20	1.2	-19
CCC1CCCCN1C(=O)Cn1c(C(=O)OC)cc2sc(Cl)cc21 (configuration not stated)	0.9	-2.4	31	0.7	7
O=C1CCCN1CCC1CCN(C(=O)Nc2ccccc2)CC1	1.1	1.9	-6	1.1	-6
Cc1ccc(NC(=O)N2CCC(C(=O)NCC(C)C)CC2)cc1	1.2	0.68	-22	1.2	-16
Cc1ccc(Nc2nc3nonc3[nH]c2=O)cc1C	0.4	.	-9	1.1	58*
O=C1CC(SC(=Nc2ccccc2)Nc2ccccc2)C(=O)N1c1cccc(Cl)c1 (configuration not stated)	0.6	-0.026	29	0.7	43
COc1ccccc1OCC(=O)Nc1ccc(S(=O)(=O)NC(C)=O)cc1	0.8	0.27	-11	1.1	22
CCCCCn1c(CCNC(=O)c2cccs2)nc2ccccc21	0.1	-3.4	96*	0	92*
Cc1sc2nc(C(C)C)nc(SCC(=O)NCc3ccco3)c2c1C	0.2	-0.014	78*	0.2	82*
CC[C@H](C)[C@@H](C(=O)N1CCNCC1)n1cc([C@@H](N)CC(C)C)nn1	.	1.1	.	.	.
Cn1nnnc1SCC(=O)N1CCc2ccccc2C1	1.2	0.25	70*	0.3	-15
CN(CCOc1ccc(-c2ccn(S(=O)(=O)c3c(Cl)cccc3Cl)n2)cc1)c1ccccn1	0.7	-0.71	23	0.8	28
CCOC(=O)C(Cc1c[nH]c2ccccc12)NC(=O)c1ccco1 (configuration not stated)	0.3	-0.025	78*	0.2	72*
COc1ccc(/C=C/C(=O)NC(=S)NNC(=O)Cc2cccs2)cc1OC	0.7	-0.95	13	0.9	32
C=CCn1c(O)c(N=NC(=O)c2ccc3c(c2)OCO3)c2ccccc21	1	0.39	2	1	-4
O=C(CSc1nnc(C23CC4CC(CC(C4)C2)C3)o1)Nc1ccc(N2CCOCC2)c(Cl)c1	0.9	0.99	-4	1	7
COC(=O)[C@@H]1[C@H](CCc2ccccc2)NC(=O)N(Cc2ccccc2)[C@@H]1C	.	-1.1	.	.	.
COc1cccc(NC(=O)Cn2nnc(-c3ccccc3N)n2)c1	0.6	-1.5	52*	0.5	37
C/C(=N\NC(=O)c1c(Cl)c(C)nn1C)c1ccc(NC(=O)COc2ccc(Cl)cc2C)cc1	0.3	-0.4	42	0.6	66*
